HTR5A inv ctr – HTR5A inverse agonists in luminescence cell assay, primary screen, counter-screen for OPRM1-OPRD1 heterodimer inverse agonist project, full-deck HTS; HTR5A cell line, inverse agonism; inhibition, % at 9.3 µM; hit rate 0.083% among 340,000; AID 504634, 2011; 5-hydroxytryptamine receptor 5A (Homo sapiens), P47898; in the data active means inhibition mostly above about 23%, no sharp cut-off; inactive means mostly below about 18%
Target sequence (P47898 whole entry, looked up): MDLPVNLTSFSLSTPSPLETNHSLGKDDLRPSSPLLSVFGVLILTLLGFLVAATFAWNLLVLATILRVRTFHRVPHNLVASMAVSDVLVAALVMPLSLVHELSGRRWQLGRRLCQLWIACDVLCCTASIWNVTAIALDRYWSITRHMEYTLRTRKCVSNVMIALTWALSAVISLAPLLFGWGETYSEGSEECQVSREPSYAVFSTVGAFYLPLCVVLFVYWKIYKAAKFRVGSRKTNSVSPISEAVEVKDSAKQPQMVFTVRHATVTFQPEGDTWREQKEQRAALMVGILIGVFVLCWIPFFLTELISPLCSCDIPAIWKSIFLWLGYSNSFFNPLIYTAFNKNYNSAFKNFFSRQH
HTR5A ag ctr – HTR5A agonists in luminescence cell assay, primary screen, counter-screen for OPRM1-OPRD1 heterodimer agonist project, full-deck HTS; hit rate 0.61% among 340,000; cell-based; activation, % at 9.3 µM; in the data active means activation mostly above about 9.5%, no sharp cut-off; inactive means mostly below about 7.6%
MsrA inh – bovine MsrA enzyme inhibitors, primary screen, biochemical, absorbance, HTS; Methionine sulfoxide reductase A (Bos taurus); purified bovine MsrA, absorbance read-out; inhibition, % at 15.5 µM; hit rate 0.75% among 360,000
MsrA act – bovine MsrA enzyme activators, primary screen, biochemical, absorbance, HTS | purified bovine MsrA, absorbance read-out | AID 602163, 2012 | hit rate 0.3% among 360,000 | activation, % at 10.6 µM; in the data active means activation above about 7.5%
OPRM1-OPRD1 inv – inverse agonists of MOR-DOR heterodimerization, primary screen, cell-based, luminescence | Mu-type opioid receptor (Homo sapiens) + Delta-type opioid receptor (Homo sapiens), … | hit rate 0.21% among 340,000 | cell-based MOR-DOR heterodimer luminescence, inverse agonism | AID 504357, 2011 | inhibition, % at 9.3 µM; in the data active means inhibition above about 22%, passing the limit was not always enough
MOR-DOR ag – agonists of OPRM1-OPRD1 heterodimerization, primary screen, cell-based, luminescence. activation, % at 9.3 µM. AID 504326, 2011. Mu-type opioid receptor (Homo sapiens) + Delta-type opioid receptor (Homo sapiens), …. cells. hit rate 0.3% among 340,000; in the data active means activation above about 18%
MsrA conf – bovine MsrA inhibitors, retest, confirmation, biochemical, absorbance, HTS | shares compounds with MsrA inh | purified bovine MsrA, absorbance read-out | inhibition, % at 15.5 µM | hit rate 41% among 2,300;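 further: coupled to thioredoxin reductase with NADPH and selenocystamine and DMSO as substrate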
A number is an active result; n = inactive; x = no result shown. Compounds with a hit are over-represented: about 1.9% of the library has one in this group of screens. Unless noted, no stated cut-off is given here; in the data, active means inhibition above about 4.5%; inactive means the rest.

SMILES | HTR5A inv ctr | HTR5A ag ctr | MsrA inh | MsrA act | OPRM1-OPRD1 inv | MOR-DOR ag | MsrA conf
O=C(N/N=C/c1ccc2nccnc2c1)c1ccccc1O | x | x | n | x | x | x | x
Oc1ccccc1C=NN1CCCCCC1 | n | n | n | n | n | n | x
Cc1csc2ncc(C(=O)N3CCc4ccccc43)c(=O)n12 | n | n | n | n | n | n | x
COc1ccc(-c2n(CC(=O)OC3CC(C)CCC3C(C)C)c3ccccc3[n+]2C)cc1 (stereo not given) | n | n | n | n | n | n | x
CCOC(=O)C1CSCCS(=O)(=O)N1Cc1ccccc1C (stereo not given) | x | x | n | x | x | x | x
COc1ccc(NC(=O)/C=C2\SC(=O)NC2=O)cc1 | n | n | 4.8 | n | n | n | n
CC1CCN(C(=O)c2ccc3c(c2NCCO)C(=O)c2ccccc2C3=O)CC1 | n | n | n | n | n | n | x
COC(=O)C1=C(C)N(C)C(=NCc2ccc3c(c2)OCO3)NC1c1ccccc1 (stereo not given) | x | x | n | x | x | x | x
CNS(=O)(=O)c1cccc(C(=O)OCCCOC(=O)c2cccc(S(=O)(=O)NC)c2)c1 | n | n | n | n | n | n | x
O=C(O)c1cccc2c1-c1c(cccc1[N+](=O)[O-])C2 | n | n | 5.9 | n | n | n | n
Cc1ccc(/C=N/NC(=O)c2ccccn2)s1 | n | n | 4.9 | n | n | n | 5.2
COC(=O)C1=C(C(=O)OC)SC2(S1)C(C(=O)OC)=C(C(=O)OC)SC1=C2c2cc(C)ccc2NC1(C)C | n | n | 6.1 | n | n | n | n
O=C(CCCN1C(=O)c2cccc3cccc(c23)C1=O)N1CCN(c2ccccc2O)CC1 | n | n | 5.1 | n | n | n | n
CC(=C/C(=O)O)/C=C/c1ccc(Cl)o1 | n | n | n | n | n | n | x
O=[N+]([O-])c1ccc(N/N=C2\CC3CC=CC23)c([N+](=O)[O-])c1 (stereo not given) | n | n | 5.6 | n | n | n | n
COCCN1C(=O)[C@H]2C[C@@]13O[C@H](c1ccccn1)N=C3CC1c3ccccc3C[C@@]12C (stereo not given in full) | x | x | n | x | x | x | x
COc1ccc(N2CSC(=S)N(c3ccc(OC)cc3)C2)cc1 | x | x | n | n | x | x | x
COc1ccc(NC(=O)C2CC(=O)N/C(=N/N=C/c3ccco3)S2)cc1 (stereo not given) | x | x | 5.1 | n | x | x | 5.1
Fc1ccc(-c2cc(C(F)(F)C(F)F)[nH]n2)cc1 | x | x | n | n | x | x | x
COc1cc(C(C#N)N2N=C(c3ccccc3)CC2c2ccccc2)ccc1O (stereo not given) | n | n | 4.7 | n | n | n | n
COc1cc(-c2csc(C)n2)ccc1O | n | n | n | n | n | n | x
O=C(O)/C=C/c1ccc(-c2cccc(C(F)(F)F)c2)o1 | n | n | 6.0 | n | n | n | n
COc1ccc(-c2csc(C)n2)cc1Br | n | n | 7.9 | n | n | n | 5.2
COc1cccc(/C=C2\Oc3cc(OCC(=O)N4CCC[C@H]4C(=O)O)ccc3C2=O)c1 | n | n | 5.7 | n | n | n | 5.9
COc1ccc2sc(-c3ccc(S(C)(=O)=O)cc3)c(C#CCO)c2c1 | n | n | n | n | n | n | x
SMILES | HTR5A inv ctr | HTR5A ag ctr | MsrA inh | MsrA act | OPRM1-OPRD1 inv | MOR-DOR ag | MsrA conf
O=C(/C=C/c1ccc(O)c(O)c1)NC(=O)c1ccccc1O | n | n | 6.3 | n | n | n | n
O=C(O)c1cccc(Nc2nc(-c3cccnc3)nc3ccccc23)c1 | n | n | 5.6 | n | n | n | n
Cc1cccc(/C=N\Nc2cn[nH]c(=O)c2Cl)c1 | n | n | 8.1 | n | n | n | 5.0
CCc1ccc[n+](-c2[nH]c(=O)sc2/C=N/NC([S-])=Nc2ccccc2)c1 | n | n | 6.5 | n | n | n | n
Cn1c(=O)oc2ccc(S(=O)(=O)Nc3ccc(Cl)cc3[N+](=O)[O-])cc21 | x | x | n | x | x | x | x
Cn1ncc(N2CCN(C(=O)c3ccc(Cl)cc3)CC2)c(Cl)c1=O | n | n | n | n | n | n | x
Cc1cccc(N2CCN(C3C(=O)Nc4ccccc4-n4nnnc43)CC2)c1C (stereo not given) | x | x | n | x | x | x | x
CN1c2ccsc2/C(=N/Nc2ccccc2)CS1(=O)=O | n | n | 5.3 | n | n | n | n
C[C@H]1[C@@H]2C[C@@]3(O[C@H](c4ccccn4)N=C3C[C@@H]1c1ccccc1)N(Cc1ccncc1)C2=O | x | x | n | x | x | x | x
OC(c1ccccc1)(c1ccccc1)C1CCN(CCCOc2ccncc2)CC1 | x | x | n | x | x | x | x
CCc1cccc(N=c2c([N+](=O)[O-])nn(-c3ccc(Cl)cc3)n2O)c1 | n | n | 5.4 | n | n | n | 5.3
Oc1ccccc1C1=Nc2ccccc2N=C(c2ccco2)C1 | n | n | 4.7 | n | n | n | n
COC(=O)[C@]12C[C@H](CC(=O)N3CCC(c4ccccc4)CC3)C(=O)N(Cc3ccccc3)C1=C[C@H](C(C)(C)C)O[C@@H]2C | x | x | n | x | x | x | x
Nc1ccc2nc(-c3ccc(N)c(Cl)c3)[nH]c2c1 | n | n | 5.5 | n | n | n | 5.5
O=c1[nH]ncc(N/N=C\c2cccs2)c1Cl | n | n | 9.1 | n | n | n | 6.2
N#CC1=C(N)Oc2c(O)cc3ccccc3c2C1c1ccsc1 (stereo not given) | n | n | 8.5 | n | n | n | 10.4
O=C(Nc1ccc(C(=O)O)cc1)/C(=C\c1ccco1)NC(=O)c1ccco1 | n | n | 4.8 | n | n | n | 4.9
Cc1oc(-c2ccc(Cl)cc2)nc1CN1CCC(C(=O)N2CCc3ccccc3C2)CC1 | n | n | x | n | n | n | x
COc1cc2c(cc1O)CC[n+]1cc3c(OC)c(OC)ccc3cc1-2 | n | n | 5.2 | n | n | n | n
O=c1cc2[nH]c3ccccc3c(=O)n2nc1-c1ccccc1 | n | n | 4.9 | n | n | n | n
Cc1cc(=O)c2c(ccc3c(=O)cc(C)[nH]c32)[nH]1 | x | x | n | x | x | x | x
CCOC(=O)C(C)Oc1cccc2c(=O)n(CC(=O)Nc3ccc4c(c3)OCCO4)ccc12 (stereo not given) | n | n | n | n | n | n | x
COc1ccc(/C=N/N2C(=O)C3C4C=CC(C4)C3C2=O)cc1[N+](=O)[O-] (stereo not given) | n | n | 8.4 | n | n | n | 8.2
Nc1nc2nccc(-c3ccc(Cl)cc3)n2n1 | n | n | 5.2 | n | n | n | n
O=C(N[C@@H](Cc1cccnc1)C(=O)N1CCC[C@H]1C(=O)NCCc1ccccc1Cl)C1CCCC1 | x | x | n | x | x | x | x
O=C(COC(=O)C1CCN(/C=C/C(=O)C(F)(F)F)CC1)Nc1ccccc1 | n | n | 4.8 | n | n | n | n
Cc1cc(F)ccc1C(O)c1ncc(-c2cccc(F)c2)[nH]1 (stereo not given) | x | x | n | n | x | x | x
O=C(N/N=C/c1cn(-c2cccs2)nc1-c1ccccc1)c1ccccc1O | n | n | 5.5 | n | n | n | n
COc1ccc(/C=C2\SC(=O)N(CC(=O)Nc3ccc(O)cc3)C2=O)cc1OC | n | n | n | n | n | n | x

Compound activity as filed in PubChem.
